Measurements as given in PubChem BioAssay (EPA / NIEHS).
Results filed as inconclusive are left out. Calls of active or inactive are those of the source. How the source made its calls, unless noted: active means hit-call score of the fitted dose curve at least 0.9, where 1 is the maximum; inactive means score below 0.9.

Legend:
[1] = target: Oxysterols receptor LXR-beta (Homo sapiens) (UniProt P55055); experiment: ATG_LXRb_TRANS: Attagene TRANS-FACTORIAL HepG2 Assay for human Liver X Receptor beta (LXRb) (AID 2282981; active means hit-call score of the fitted dose curve at least 0.9, where 1 is the maximum); conditions: HepG2 Attagene TRANS GAL4-LXRb reporter, mRNA
Chain of Oxysterols receptor LXR-beta (Homo sapiens) (P55055 whole entry, looked up, the tested form may be a part): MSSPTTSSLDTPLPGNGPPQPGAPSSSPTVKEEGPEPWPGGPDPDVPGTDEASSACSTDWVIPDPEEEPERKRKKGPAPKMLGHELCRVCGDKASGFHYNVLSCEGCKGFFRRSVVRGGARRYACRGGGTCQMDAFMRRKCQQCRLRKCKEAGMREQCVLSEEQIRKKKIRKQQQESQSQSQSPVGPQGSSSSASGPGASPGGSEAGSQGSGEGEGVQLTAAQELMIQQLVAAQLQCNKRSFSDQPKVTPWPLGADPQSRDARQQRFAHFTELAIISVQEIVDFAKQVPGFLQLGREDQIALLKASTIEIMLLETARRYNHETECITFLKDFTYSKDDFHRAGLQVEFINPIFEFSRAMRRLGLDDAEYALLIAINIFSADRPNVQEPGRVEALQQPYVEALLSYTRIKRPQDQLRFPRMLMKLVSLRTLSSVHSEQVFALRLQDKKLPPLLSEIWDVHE
In short: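 Measures induction of a Gal4-driven reporter transcript in HepG2 cells expressing an exogenous LXRb-Gal4 fusion. Cells are exposed to compound for 24 h before RNA isolation and RT-PCR with capillary electrophoresis detection.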

[2] = target: Hepatocyte nuclear factor 4-alpha (Homo sapiens) (UniProt P41235); experiment: ATG_HNF4a_TRANS: Attagene TRANS-FACTORIAL HepG2 Assay for human Hepatocyte Nuclear Factor 4 alpha (HNF4a) (AID 2282982; active means hit-call score of the fitted dose curve at least 0.9, where 1 is the maximum); conditions: HepG2 HNF4a transactivation reporter, mRNA readout
Chain of Hepatocyte nuclear factor 4-alpha (Homo sapiens) (P41235 whole entry, looked up, the tested form may be a part): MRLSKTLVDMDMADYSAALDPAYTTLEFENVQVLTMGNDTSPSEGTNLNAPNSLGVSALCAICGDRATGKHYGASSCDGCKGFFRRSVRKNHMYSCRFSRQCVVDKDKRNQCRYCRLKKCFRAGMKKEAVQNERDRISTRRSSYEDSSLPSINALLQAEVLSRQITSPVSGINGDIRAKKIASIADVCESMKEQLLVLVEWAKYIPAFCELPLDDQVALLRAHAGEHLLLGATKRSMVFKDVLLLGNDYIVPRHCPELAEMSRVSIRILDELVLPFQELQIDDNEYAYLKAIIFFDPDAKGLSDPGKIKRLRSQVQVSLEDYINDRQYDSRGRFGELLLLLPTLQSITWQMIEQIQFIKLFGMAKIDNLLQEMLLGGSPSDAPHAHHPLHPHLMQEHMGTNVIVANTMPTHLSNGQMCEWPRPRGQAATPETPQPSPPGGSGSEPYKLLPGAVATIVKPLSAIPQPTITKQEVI
In short: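 In this trans-factorial format, a chimeric HNF4a-GAL4 fusion drives a GAL4-UAS reporter in transfected HepG2 liver cells. After 24 h treatment, reporter mRNA induction is measured by RT-PCR with capillary electrophoresis, relative to DMSO.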

[3] = ATG_M_06_TRANS: Attagene TRANS-FACTORIAL HepG2 Assay for M06 Transcription Factor (Internal Marker) (AID 2282983; active means hit-call score of the fitted dose curve at least 0.9, where 1 is the maximum); conditions: HepG2 Attagene TRANS M06 internal marker reporter
In short: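 Background-control reporter readout: after 24 h chemical exposure of transiently transfected HepG2 (GAL4-UAS reporter units), mRNA quantified by RT-PCR with fluorescent labeling and capillary electrophoresis. Gain-of-signal fitting against DMSO baseline.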

[4] = ATG_M_32_TRANS: Attagene TRANS-FACTORIAL HepG2 Assay for M32 Transcription Factor (Internal Marker) (AID 2282984; active means hit-call score of the fitted dose curve at least 0.9, where 1 is the maximum;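 further: transcript level of a background control reporter unit measured by RT-PCR and capillary electrophoresis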); conditions: HepG2 Attagene TRANS M32 internal marker reporter
In short: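 After 24 h dosing of transfected HepG2 cells, total RNA was reverse-transcribed, reporter sequences PCR-amplified, 6-FAM labelled by primer extension and HpaI-digested before capillary electrophoresis. Signal increase over DMSO was fitted.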

[5] = target: Transcriptional activator Myb (Homo sapiens) (UniProt P10242); experiment: ATG_Myb_CIS: Attagene CIS-FACTORIAL HepG2 Assay for human Myeloblastosis (Myb) Proto-Oncogene Transcription Factor (AID 2282986); conditions: HepG2 Attagene CIS-FACTORIAL Myb reporter transcription; actives raise or lower the signal
Chain of Transcriptional activator Myb (Homo sapiens) (P10242 whole entry, looked up): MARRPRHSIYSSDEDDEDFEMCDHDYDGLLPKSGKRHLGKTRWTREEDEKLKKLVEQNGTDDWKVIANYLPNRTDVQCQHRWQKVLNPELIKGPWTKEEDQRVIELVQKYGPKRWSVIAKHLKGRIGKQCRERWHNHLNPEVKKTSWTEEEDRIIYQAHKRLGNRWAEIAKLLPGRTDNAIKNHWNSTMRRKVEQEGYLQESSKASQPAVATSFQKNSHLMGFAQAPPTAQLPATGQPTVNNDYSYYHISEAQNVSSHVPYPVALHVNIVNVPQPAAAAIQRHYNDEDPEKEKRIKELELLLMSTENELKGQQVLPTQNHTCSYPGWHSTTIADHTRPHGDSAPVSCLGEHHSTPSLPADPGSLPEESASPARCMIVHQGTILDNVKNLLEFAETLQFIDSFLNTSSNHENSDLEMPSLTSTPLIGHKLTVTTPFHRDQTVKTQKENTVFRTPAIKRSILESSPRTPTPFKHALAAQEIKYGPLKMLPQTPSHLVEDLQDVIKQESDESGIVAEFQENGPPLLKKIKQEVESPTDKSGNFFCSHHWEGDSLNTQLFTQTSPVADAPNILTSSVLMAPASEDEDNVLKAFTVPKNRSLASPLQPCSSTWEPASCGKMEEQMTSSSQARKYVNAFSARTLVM
In short: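 Fluorescence signals from capillary electrophoresis of RT-PCR-amplified reporter cDNA give the read-out. Cells: HepG2 transfected with multiple cis-regulated reporter units. Exposure lasts 24 hours; DMSO defines baseline for gain or loss of signal.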

[6] = target: Nuclear respiratory factor 1 (Homo sapiens) (UniProt Q16656); experiment: ATG_NRF1_CIS: Attagene CIS-FACTORIAL HepG2 Assay for human Nuclear Respiratory Factor 1 (NRF1) Orphan Gene (AID 2282987); conditions: HepG2 NRF1 cis-element reporter, Attagene multiplex; actives raise or lower the signal
Chain of Nuclear respiratory factor 1 (Homo sapiens) (Q16656 whole entry, looked up): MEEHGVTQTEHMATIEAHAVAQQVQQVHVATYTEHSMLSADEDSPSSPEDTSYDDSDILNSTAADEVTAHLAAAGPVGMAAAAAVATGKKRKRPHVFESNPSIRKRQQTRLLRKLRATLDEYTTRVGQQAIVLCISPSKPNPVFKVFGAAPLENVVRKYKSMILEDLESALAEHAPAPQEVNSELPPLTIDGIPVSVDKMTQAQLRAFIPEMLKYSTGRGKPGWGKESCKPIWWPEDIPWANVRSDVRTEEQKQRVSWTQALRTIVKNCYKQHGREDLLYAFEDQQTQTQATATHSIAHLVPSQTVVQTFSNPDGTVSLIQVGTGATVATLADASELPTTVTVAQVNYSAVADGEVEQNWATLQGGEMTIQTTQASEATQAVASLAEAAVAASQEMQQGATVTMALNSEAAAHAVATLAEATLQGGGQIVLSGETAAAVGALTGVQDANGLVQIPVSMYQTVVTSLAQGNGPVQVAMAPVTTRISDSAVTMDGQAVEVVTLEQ
In short: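 Transcriptional reporter readout, one component of a 52-endpoint multiplexed HepG2 panel. Exposure 24 h; mRNA detected via RT-PCR and fluorescent capillary electrophoresis; fitting in both directions against DMSO.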

[7] = ATG_NFI_CIS: Attagene CIS-FACTORIAL HepG2 Assay for human Nuclear Factor I (NFI) (AID 2282989); conditions: HepG2 cis-regulatory reporter, NFI response element transcription; actives raise or lower the signal
In short: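 Endogenous TF activity in HepG2 cells transiently transfected with cis-element-driven multiplexed reporter units, read 24 h after dosing. Reporter mRNA quantified by RT-PCR, 6-FAM labelling, HpaI digestion and capillary electrophoresis; bidirectional fit versus DMSO.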

[8] = target: Myc proto-oncogene protein (Homo sapiens) (UniProt P01106); experiment: ATG_Myc_CIS: Attagene CIS-FACTORIAL HepG2 Assay for human Myelocytomatosis (Myc) Proto-Oncogene Transcription Factor (AID 2282990); conditions: HepG2, Attagene cis-reporter transcription factor activity; actives raise or lower the signal
Chain of Myc proto-oncogene protein (Homo sapiens) (P01106 whole entry, looked up): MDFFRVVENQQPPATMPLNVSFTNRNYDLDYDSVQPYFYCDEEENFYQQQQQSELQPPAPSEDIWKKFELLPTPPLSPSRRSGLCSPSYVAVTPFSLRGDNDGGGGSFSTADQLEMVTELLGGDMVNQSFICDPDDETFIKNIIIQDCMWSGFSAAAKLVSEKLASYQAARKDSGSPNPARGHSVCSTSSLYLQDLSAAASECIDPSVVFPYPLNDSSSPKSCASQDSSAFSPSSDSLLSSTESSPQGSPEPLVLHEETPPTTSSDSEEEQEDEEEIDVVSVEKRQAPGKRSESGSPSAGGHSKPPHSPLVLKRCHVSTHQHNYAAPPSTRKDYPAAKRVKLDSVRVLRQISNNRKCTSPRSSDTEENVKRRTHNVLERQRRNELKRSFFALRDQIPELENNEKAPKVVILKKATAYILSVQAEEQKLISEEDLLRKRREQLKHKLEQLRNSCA
In short: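 DMSO-normalised, bidirectionally fitted reporter mRNA signal. HepG2 cells transfected with cis reporter constructs, treated 24 h; transcripts detected by RT-PCR, 6-FAM primer extension and CE.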

[9] = ATG_NF_kB_CIS: Attagene CIS-FACTORIAL HepG2 Assay for human Nuclear Factor Kappa B (NF-kB) (AID 2282991); conditions: HepG2 Attagene cis-factorial NF-kB reporter mRNA; actives raise or lower the signal
In short: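 HepG2, transient multi-reporter transfection, cis promoter elements (endogenous TFs). 24 h exposure. Total RNA → RT → PCR → 6-FAM label → HpaI → CE. Gain/loss vs DMSO.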

[10] = ATG_NRF2_ARE_CIS: Attagene CIS-FACTORIAL HepG2 Assay for human Nuclear Factor Erythroid 2 Related Factor 2 (NFR2) response to Antioxidant Response Elements (ARE) (AID 2282992); conditions: HepG2 Attagene ARE/NRF2 reporter, transcription factor activity; actives raise or lower the signal;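 on AC50: reporter mRNA level measured by RT-PCR and capillary electrophoresis fluorescence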
In short: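 Readout: reporter mRNA quantified by RT-PCR plus FAM-labelled primer extension, HpaI digestion and capillary electrophoresis, 24 h after dosing transfected HepG2 cells. Gain or loss of signal is fitted bidirectionally against DMSO baseline.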

[11] = ATG_Oct_MLP_CIS: Attagene CIS-FACTORIAL HepG2 Assay for human Octamer-Binding Transcription Factor (Oct) (AID 2282993); conditions: HepG2 Attagene cis-factorial Oct reporter, mRNA; actives raise or lower the signal
In short: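 HepG2 cells transiently transfected with cis-element-driven reporter transcription units (endogenous TF activity); 24 h compound exposure. Reporter mRNA quantified by RT-PCR, 6-FAM labelling, HpaI digestion and capillary electrophoresis; bidirectional fit versus DMSO baseline.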

[12] = target: Cellular tumor antigen p53 (Homo sapiens) (UniProt P04637); experiment: ATG_p53_CIS: Attagene CIS-FACTORIAL HepG2 Assay for human p53 Transcription Factor (AID 2282994); conditions: HepG2 p53 cis-element reporter, Attagene mRNA; actives raise or lower the signal
Chain of Cellular tumor antigen p53 (Homo sapiens) (P04637 whole entry, looked up): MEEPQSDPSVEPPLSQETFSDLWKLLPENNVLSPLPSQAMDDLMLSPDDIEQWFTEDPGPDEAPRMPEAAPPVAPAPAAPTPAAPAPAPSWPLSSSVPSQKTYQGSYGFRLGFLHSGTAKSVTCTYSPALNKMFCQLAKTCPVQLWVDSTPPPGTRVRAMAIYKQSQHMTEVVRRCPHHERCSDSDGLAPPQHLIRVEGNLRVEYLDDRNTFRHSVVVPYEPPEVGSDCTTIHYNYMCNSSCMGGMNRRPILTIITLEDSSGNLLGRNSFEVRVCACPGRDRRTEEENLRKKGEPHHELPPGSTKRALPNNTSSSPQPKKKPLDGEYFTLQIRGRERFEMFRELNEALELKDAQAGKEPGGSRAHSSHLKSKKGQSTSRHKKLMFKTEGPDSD
In short: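 Read-out: reporter mRNA by RT-PCR plus capillary electrophoresis with fluorescence detection. Human HepG2 liver cells carried transfected multi-reporter cis-element constructs, dosed 24 h. Gain or loss of signal fitted bidirectionally against DMSO control.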

[13] = target: human Peroxisome Proliferator-activated Receptor alpha (PPARa), PPARA (gene 5465) (UniProt Q07869); experiment: ATG_PPARa_TRANS: Attagene TRANS-FACTORIAL HepG2 Assay for human Peroxisome Proliferator-activated Receptor alpha (PPARa) (AID 2283001; active means hit-call score of the fitted dose curve at least 0.9, where 1 is the maximum)
Chain of human Peroxisome Proliferator-activated Receptor alpha (PPARa), PPARA (gene 5465) (Q07869 whole entry, looked up): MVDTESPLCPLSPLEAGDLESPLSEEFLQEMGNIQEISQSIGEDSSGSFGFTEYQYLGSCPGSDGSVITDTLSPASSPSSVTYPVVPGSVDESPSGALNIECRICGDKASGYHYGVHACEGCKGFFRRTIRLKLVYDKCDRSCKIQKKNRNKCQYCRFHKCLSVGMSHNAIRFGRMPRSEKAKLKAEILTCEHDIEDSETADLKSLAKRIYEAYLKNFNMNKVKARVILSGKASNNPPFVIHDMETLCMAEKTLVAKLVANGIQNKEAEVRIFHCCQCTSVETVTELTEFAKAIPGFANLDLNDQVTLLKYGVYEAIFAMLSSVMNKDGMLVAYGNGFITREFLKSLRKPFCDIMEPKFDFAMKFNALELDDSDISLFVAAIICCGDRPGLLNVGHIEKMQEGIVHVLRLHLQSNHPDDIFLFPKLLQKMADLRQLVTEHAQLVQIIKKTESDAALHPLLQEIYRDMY
In short: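 Cells (HepG2) are transfected with multiple reporter transcription units, exposed to chemical for 24 h, then total RNA is reverse-transcribed and amplified. Labelled products are quantified by capillary electrophoresis; induction is referenced to DMSO.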

[14] = target: Oxysterols receptor LXR-alpha (Homo sapiens) (UniProt Q13133); experiment: ATG_LXRa_TRANS: Attagene TRANS-FACTORIAL HepG2 Assay for human Liver X Receptor alpha (LXRa) (AID 2282980; active means hit-call score of the fitted dose curve at least 0.9, where 1 is the maximum); conditions: HepG2 Attagene TRANS reporter, LXRa transactivation
Chain of Oxysterols receptor LXR-alpha (Homo sapiens) (Q13133 whole entry, looked up, the tested form may be a part): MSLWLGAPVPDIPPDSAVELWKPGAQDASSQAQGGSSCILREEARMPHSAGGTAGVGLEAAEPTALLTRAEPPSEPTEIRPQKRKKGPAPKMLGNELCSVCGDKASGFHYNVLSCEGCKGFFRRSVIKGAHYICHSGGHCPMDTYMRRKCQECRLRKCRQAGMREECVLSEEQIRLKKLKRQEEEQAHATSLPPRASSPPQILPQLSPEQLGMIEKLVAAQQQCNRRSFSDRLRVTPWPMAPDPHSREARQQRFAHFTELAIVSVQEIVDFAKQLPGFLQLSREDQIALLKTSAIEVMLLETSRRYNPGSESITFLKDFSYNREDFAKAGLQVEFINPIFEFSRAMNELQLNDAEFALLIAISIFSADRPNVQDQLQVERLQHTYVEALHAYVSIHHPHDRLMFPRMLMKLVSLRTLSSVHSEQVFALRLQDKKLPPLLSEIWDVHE
In short: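 Chemical-induced reporter mRNA measured by RT-PCR with fluorescent labelling and capillary electrophoresis after 24 h dosing of transiently transfected HepG2 cells expressing exogenous NR-Gal4 chimeras; increases scored against DMSO baseline.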

[15] = target: Nuclear receptor subfamily 4 group A member 2 (Homo sapiens) (UniProt P43354); experiment: ATG_NURR1_TRANS: Attagene TRANS-FACTORIAL HepG2 Assay for human Nuclear Receptor Related Protein 1 (NURR1) (AID 2282985; active means hit-call score of the fitted dose curve at least 0.9, where 1 is the maximum); conditions: HepG2 Attagene TRANS reporter, mRNA readout
Chain of Nuclear receptor subfamily 4 group A member 2 (Homo sapiens) (P43354 whole entry, looked up, the tested form may be a part): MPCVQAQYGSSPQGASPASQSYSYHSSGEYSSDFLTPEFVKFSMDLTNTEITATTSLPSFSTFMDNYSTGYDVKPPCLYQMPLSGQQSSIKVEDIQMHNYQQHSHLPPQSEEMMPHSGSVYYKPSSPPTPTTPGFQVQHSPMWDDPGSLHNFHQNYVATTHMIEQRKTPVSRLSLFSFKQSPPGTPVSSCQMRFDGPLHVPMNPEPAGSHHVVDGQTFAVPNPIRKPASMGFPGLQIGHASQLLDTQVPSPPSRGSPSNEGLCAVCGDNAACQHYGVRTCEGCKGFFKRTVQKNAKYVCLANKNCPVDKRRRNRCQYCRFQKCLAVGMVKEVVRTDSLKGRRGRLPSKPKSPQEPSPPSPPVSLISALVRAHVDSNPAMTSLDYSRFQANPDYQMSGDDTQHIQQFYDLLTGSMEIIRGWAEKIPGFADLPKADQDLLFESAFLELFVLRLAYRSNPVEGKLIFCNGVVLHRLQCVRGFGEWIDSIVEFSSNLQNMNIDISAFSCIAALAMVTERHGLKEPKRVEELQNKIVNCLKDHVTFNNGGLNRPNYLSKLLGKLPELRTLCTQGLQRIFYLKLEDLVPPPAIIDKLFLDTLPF
In short: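 Chimeric NR-Gal4 fusion activity measured in HepG2 after 24 h treatment. Reporter transcripts detected by RT-PCR and capillary electrophoresis fluorescence; positive-direction curve fitting against DMSO.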

[16] = BSK_3C_TissueFactor: BioMAP Diversity Plus: 3C Assay for Tissue Factor Biomarker Activity (AID 2282997); conditions: BioMAP 3C HUVEC, tissue factor biomarker readout; actives raise or lower the signal
In short: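 Tissue factor on primary human umbilical vein endothelium was read by ELISA 24 h after dosing, gain or loss relative to DMSO. Cytotoxicity ran alongside via SRB (0.1%, TCA-fixed, 560 nm).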

[17] = BSK_3C_uPAR: BioMAP Diversity Plus: 3C Assay for Urokinase-type plasminogen activator receptor (uPAR) Biomarker Activity (AID 2282998); conditions: BioMAP 3C HUVEC, uPAR biomarker ELISA; actives raise or lower the signal
In short: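 Primary human umbilical vein endothelial cells, 3C system; surface uPAR measured by ELISA 24 h after dosing. Cytotoxicity via SRB total protein in parallel cultures; bidirectional fit against DMSO.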

[18] = BSK_3C_VCAM1: BioMAP Diversity Plus: 3C Assay for Vascular cell adhesion molecule 1 (VCAM1) Biomarker Activity (AID 2282999); conditions: BioMAP 3C HUVEC, VCAM1 ELISA, cytokine-stimulated; actives raise or lower the signal
In short: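 Vascular primary endothelium (human umbilical vein) was exposed to chemicals and assayed 24 h later. VCAM-1 levels came from ELISA, with DMSO serving as baseline for bidirectional fitting.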

Measured: AC50

COc1ccc(C#N)cc1
not listed: [14] | [15] | [16] | [17] | [18]
inactive: all other assays above

COCC1CCC(CO)CC1 (stereo not given)
inactive: [14] | [5] | [6] | [7] | [9] | [10] | [11] | [12]

Oc1c(Cl)ccc(Cl)c1Cl
not listed: [3] | [9] | [14] | [15] | [16] | [17] | [18]
inactive: all other assays above

C[N+](C)(CCCNS(=O)(=O)CCC(F)(F)C(F)(F)C(F)(F)C(F)(F)C(F)(F)C(F)(F)F)CC(=O)[O-]
active: [10] 0.00659 µM
not listed: [1] | [2] | [3] | [16] | [17] | [18]
inactive: all other assays above

C=CC(=O)OCCC(F)(F)C(F)(F)C(F)(F)C(F)(F)C(F)(F)C(F)(F)F
active: [10] 18.6 µM
not listed: [1] | [2] | [4] | [16] | [17] | [18]
inactive: all other assays above

CCOC=C(C(=O)OCC)C(=O)OCC
not listed: [2] | [14] | [16] | [17] | [18]
inactive: all other assays above

CCOC(=O)CN[C@@H](C(=O)N1CC[C@H]1C(=O)NCc1ccc(/C(N)=N/O)cc1)C1CCCCC1
active: [15] 3.99 µM
not listed: [3] | [14]
inactive: all other assays above
